# Measurements published in PubChem BioAssay (Tox21).
# Inconclusive results are not listed. Entries that show only a call come without a potency. The source made the active and inactive calls. The call rests on the fitted dose curve; in most records, active means well fitted curve in the direction sought with a large enough effect in the repeat runs; inconclusive means weak or mixed curves; inactive means no such curve, though single readings can be large; an effect the other way counts as inactive or inconclusive.
# Assay: A CellTox Green Cytotoxicity Assay to monitor cytotoxicity in HepG2 cells - 8 hour (AID 1224890); further: nearly all actives have a fitted effect of over 45% in size
# Conditions: CellTox Green fluorescence; series mostly up to 76.8 µM
# How it was run: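 Nonlytic assay: viable cells exclude the dye, so fluorescence scales with cell death. HepG2 at 600 cells/well, compounds added after 5 h, signal read across 40 h.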
row,Structure (SMILES),Potency
1,CC(C(=O)O)c1ccc2c(c1)Cc1cccnc1O2 (stereo not given),inactive
2,Cc1cc(SC2=C(O)C[C@@](CCc3ccc(N)cc3)(C(C)C)OC2=O)c(C(C)(C)C)cc1CO,inactive
3,Oc1ccc(CCNCCCCCCNCCc2ccccc2)cc1O,inactive
4,CCN(CCCCOC(=O)c1ccc(OC)c(OC)c1)C(C)Cc1ccc(OC)cc1 (stereo not given),inactive
5,O=Cc1ccc(Cl)c([N+](=O)[O-])c1,inactive
6,CC(C)CCCCCCCOC(=O)c1ccc(C(=O)OCCCCCCCC(C)C)c(C(=O)OCCCCCCCC(C)C)c1,inactive
7,Cc1ccc(NC(=O)c2ccc(CN3CCN(C)CC3)cc2)cc1Nc1nccc(-c2cccnc2)n1,inactive
8,O=S(=O)(O)c1cc(Cl)c(Cl)cc1Cl,inactive
9,Cc1nc(C)c(C)nc1C,inactive
10,CCn1nc(Cc2ccccc2)cc1C1CCN(C[C@H]2C[C@H](N(C)[C@@H](C(=O)O)C(C)C)C[C@@H]2c2cccc(F)c2)CC1,inactive
11,O=C(Cl)c1cc(Cl)cc(Cl)c1,inactive
12,CC(C)(C)NCC(O)COc1ccc(NC(=O)NC2CCCCC2)cc1 (stereo not given),inactive
13,CC(C)(C)c1ccc(CCC=O)cc1,inactive
14,CC(C)(Cc1c[nH]c2ccccc12)NCC(O)COc1ccccc1C#N (stereo not given),inactive
15,CCOC(=O)CC(O)(CC(=O)OCC)C(=O)OCC,inactive
16,CC1=C(C)C(=O)C(CCCCC#CCCCC#CCO)=C(C)C1=O,inactive
17,C[C@H](CN1CCCC1)C(=O)c1ccc(C(F)(F)F)cc1,inactive
18,C=CC(C)CCC=C(C)C (stereo not given),inactive

row,Structure (SMILES),Potency
1,O=C(c1ccc(Cl)cc1)c1ccc(Cl)cc1,inactive
2,CCC(=O)O[C@]1(C(=O)COC)[C@@H](C)C[C@H]2[C@@H]3CCC4=CC(=O)C=C[C@]4(C)C3(F)[C@@H](O)C[C@@]21C (stereo not given in full),inactive
3,COC(=O)C(C)(C)C,inactive
4,C=C[Si](OCC)(OCC)OCC,inactive
5,C=CC(O)CCCCC (stereo not given),inactive
6,O=C1c2ccccc2C(=O)C1c1ccc2ccccc2n1,inactive
7,O=C(OCCOCCOCCOC(=O)c1ccccc1)c1ccccc1,inactive
8,c1ccc(CN(Cc2ccccc2)Cc2ccccc2)cc1,inactive
9,CCCCCCCCCCCCSCCOCCO,inactive
10,CC(C)=CCC/C(C)=C/C=N/O,inactive
11,Cc1c(N=C=O)cccc1N=C=O,inactive
12,CCC(CC)C(=O)O,inactive
13,O=C(O)c1ccccc1-n1cc(C(=O)O)c(=O)c2cc(Nc3c(F)cc(F)cc3Cl)c(Cl)cc21,inactive
14,CCCN(C1CCN(C(=O)C2CCNCC2)CC1)[C@@H]1CCc2ccc(OC)cc2C1,inactive
15,Clc1cc(Cl)c2c(c1)N=C1CCCCCN1C2,inactive
16,C=C[Si]1(C)O[Si](C)(C=C)O[Si](C)(C=C)O[Si](C)(C=C)O1 (stereo not given),inactive
17,CCOC(C)OCC,inactive

# Assay: qHTS assay to identify small molecule antagonists of the estrogen receptor alpha (ER-alpha) signaling pathway using the BG1 cell line in the presence of 0.1 nM 17-beta-estradiol - cell viability counter screen (AID 1259241); further: nearly all actives have a fitted effect of over 40% in size
# Conditions: VM7Luc4E2 (BG1) viability, CellTiter-Fluor protease, 22 h, 0.1 nM estradiol agonist added; series mostly up to 92.4 µM
# How it was run: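 Cytotoxicity counter-screen: live-cell protease activity measured by fluorescence (30 min reagent step) in the same wells. Cells were VM7Luc4E2 with endogenous ER-alpha and ERE-driven luciferase, treated 22 hr at 37C alongside 0.1 nM 17beta-estradiol final.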
row,Structure (SMILES),Potency
1,CC(C(=O)O)c1ccc2c(c1)Cc1cccnc1O2 (stereo not given),inactive
2,CCN(CCCCOC(=O)c1ccc(OC)c(OC)c1)C(C)Cc1ccc(OC)cc1 (stereo not given),inactive
3,O=Cc1ccc(Cl)c([N+](=O)[O-])c1,inactive
4,O=S(=O)(O)c1cc(Cl)c(Cl)cc1Cl,inactive
5,Cc1nc(C)c(C)nc1C,inactive
6,CCn1nc(Cc2ccccc2)cc1C1CCN(C[C@H]2C[C@H](N(C)[C@@H](C(=O)O)C(C)C)C[C@@H]2c2cccc(F)c2)CC1,inactive
7,O=C(Cl)c1cc(Cl)cc(Cl)c1,inactive
8,c1ccc(CCNc2nc(-c3ccccc3)cs2)cc1,inactive
9,O=C(N[C@@H](Cc1ccccc1)[C@@H](O)C(=O)N1C[C@@H](O)[C@@H](O)C1)c1cc2cc(Cl)ccc2[nH]1,inactive
10,CC(C)(C)NCC(O)COc1ccc(NC(=O)NC2CCCCC2)cc1 (stereo not given),inactive
11,CC(C)(C)c1ccc(CCC=O)cc1,inactive
12,CC(C)(Cc1c[nH]c2ccccc12)NCC(O)COc1ccccc1C#N (stereo not given),inactive
13,CCOC(=O)CC(O)(CC(=O)OCC)C(=O)OCC,inactive
14,CCCC(=O)OCCC(C)C,inactive
15,CC1=C(C)C(=O)C(CCCCC#CCCCC#CCO)=C(C)C1=O,inactive
16,C=CC(C)CCC=C(C)C (stereo not given),inactive
17,O=C(c1ccc(Cl)cc1)c1ccc(Cl)cc1,inactive
18,COC(=O)C(C)(C)C,inactive
19,Oc1ccc(Oc2ccccc2)cc1,inactive
20,C=CC(O)CCCCC (stereo not given),inactive
21,O=C1c2ccccc2C(=O)C1c1ccc2ccccc2n1,inactive
22,O=C(OCCOCCOCCOC(=O)c1ccccc1)c1ccccc1,inactive
23,c1ccc(CN(Cc2ccccc2)Cc2ccccc2)cc1,inactive
24,CCCCCCCCCCCCSCCOCCO,inactive
25,CC(C)=CCC/C(C)=C/C=N/O,inactive
26,Cc1c(N=C=O)cccc1N=C=O,inactive
27,CCC(CC)C(=O)O,inactive
28,O=C(O)c1ccccc1-n1cc(C(=O)O)c(=O)c2cc(Nc3c(F)cc(F)cc3Cl)c(Cl)cc21,inactive
29,Clc1cc(Cl)c2c(c1)N=C1CCCCCN1C2,inactive
30,C=C[Si]1(C)O[Si](C)(C=C)O[Si](C)(C=C)O[Si](C)(C=C)O1 (stereo not given),inactive
